# Measured values reported in PMC7862700, “An all-to-all approach to the identification of sequence-specific readers for epigenetic DNA modifications on cytosine”.
# Tests used:
# Experiment in all cases: DAPPL (digital affinity profiling via proximity ligation, sequencing); 10 mM Tris-HCl pH 7.5, 50 mM NaCl, 1 mM DTT, 4% glycerol, room temperature, 30 min; GST-TFs on glutathione beads, 16-mer random dsDNA library, 0.1% formaldehyde crosslink after washing; high values mean tight binding
# FEV = biological target: T1, FEV (Homo sapiens, UniProt Q99581 1-238); details: protein: recombinant; tags: N-terminal GST; dsDNA, one strand shown
# T1 sequence: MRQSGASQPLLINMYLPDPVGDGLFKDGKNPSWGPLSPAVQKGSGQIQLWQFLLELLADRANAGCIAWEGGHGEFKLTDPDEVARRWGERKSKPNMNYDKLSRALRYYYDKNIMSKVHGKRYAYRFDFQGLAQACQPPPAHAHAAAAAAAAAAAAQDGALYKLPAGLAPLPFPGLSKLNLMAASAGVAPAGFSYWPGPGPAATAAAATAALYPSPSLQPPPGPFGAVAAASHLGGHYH
# How it was run: (§1)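 Human transcription factors were made in yeast as GST fusions, captured on glutathione beads and barcoded with DNA. With a tag-only sample included, the pool was incubated with 200 nmole of a random double-stranded 16-mer DNA library in Tris/NaCl/DTT/glycerol buffer at room temperature for 30 min, then crosslinked with 0.1% formaldehyde after washing, ligated by proximity, amplified and sequenced. For binding signal, each hexamer's read frequency for a factor is divided by its frequency for the tag-only sample.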
# ETV5 = ETV5 (Homo sapiens, UniProt P41161 1-510); details: protein: recombinant; tags: N-terminal GST; dsDNA, one strand shown
# Chain of ETV5 (P41161 whole entry): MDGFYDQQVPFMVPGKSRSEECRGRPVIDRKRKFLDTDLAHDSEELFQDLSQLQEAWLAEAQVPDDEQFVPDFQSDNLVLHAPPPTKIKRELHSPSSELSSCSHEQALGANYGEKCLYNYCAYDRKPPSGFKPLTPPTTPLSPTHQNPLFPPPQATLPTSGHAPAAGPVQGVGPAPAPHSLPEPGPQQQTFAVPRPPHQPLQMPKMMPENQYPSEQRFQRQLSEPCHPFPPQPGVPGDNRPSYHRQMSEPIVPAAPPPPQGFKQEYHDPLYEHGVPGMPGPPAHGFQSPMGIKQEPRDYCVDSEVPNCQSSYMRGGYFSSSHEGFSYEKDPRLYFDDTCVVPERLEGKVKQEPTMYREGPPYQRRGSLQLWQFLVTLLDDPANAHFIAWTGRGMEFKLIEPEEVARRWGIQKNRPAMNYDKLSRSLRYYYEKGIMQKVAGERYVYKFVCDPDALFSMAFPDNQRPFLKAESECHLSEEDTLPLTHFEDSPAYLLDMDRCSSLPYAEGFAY
# How it was run: as §1
# HSF1 = HSF1 (Homo sapiens, UniProt Q00613 1-529); details: protein: recombinant; tags: N-terminal GST; chain copies: 3; dsDNA, one strand shown
# Chain of HSF1 (Q00613 whole entry): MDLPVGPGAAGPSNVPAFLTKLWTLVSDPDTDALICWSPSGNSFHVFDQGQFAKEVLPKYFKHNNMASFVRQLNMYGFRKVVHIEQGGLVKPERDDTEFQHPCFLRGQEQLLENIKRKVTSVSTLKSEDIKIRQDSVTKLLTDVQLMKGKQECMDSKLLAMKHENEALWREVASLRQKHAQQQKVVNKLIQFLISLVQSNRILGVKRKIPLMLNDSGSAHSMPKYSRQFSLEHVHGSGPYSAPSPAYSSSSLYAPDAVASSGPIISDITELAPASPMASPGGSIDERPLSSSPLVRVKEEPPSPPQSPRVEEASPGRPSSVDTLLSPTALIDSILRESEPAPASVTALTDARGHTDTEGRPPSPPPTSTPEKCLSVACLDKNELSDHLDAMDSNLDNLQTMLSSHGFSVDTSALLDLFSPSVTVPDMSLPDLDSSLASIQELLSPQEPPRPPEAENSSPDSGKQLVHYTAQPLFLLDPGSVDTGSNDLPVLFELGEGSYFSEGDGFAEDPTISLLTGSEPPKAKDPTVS
# How it was run: as §1
# SPIC = biological target: T2, SPIC (Homo sapiens, UniProt Q8N5J4 1-248); details: protein: recombinant; tags: N-terminal GST; dsDNA, one strand shown
# T2 sequence: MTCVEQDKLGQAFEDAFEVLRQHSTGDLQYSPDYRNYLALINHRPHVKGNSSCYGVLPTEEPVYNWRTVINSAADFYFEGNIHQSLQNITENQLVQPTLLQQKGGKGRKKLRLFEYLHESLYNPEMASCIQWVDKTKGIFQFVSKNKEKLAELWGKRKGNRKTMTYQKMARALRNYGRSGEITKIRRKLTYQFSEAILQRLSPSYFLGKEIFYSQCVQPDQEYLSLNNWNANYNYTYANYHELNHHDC
# How it was run: as §1
# ELF4 = ELF4 (Homo sapiens, UniProt Q99607 1-663); details: protein: recombinant; tags: N-terminal GST; dsDNA, one strand shown
# Chain of ELF4 (Q99607 whole entry): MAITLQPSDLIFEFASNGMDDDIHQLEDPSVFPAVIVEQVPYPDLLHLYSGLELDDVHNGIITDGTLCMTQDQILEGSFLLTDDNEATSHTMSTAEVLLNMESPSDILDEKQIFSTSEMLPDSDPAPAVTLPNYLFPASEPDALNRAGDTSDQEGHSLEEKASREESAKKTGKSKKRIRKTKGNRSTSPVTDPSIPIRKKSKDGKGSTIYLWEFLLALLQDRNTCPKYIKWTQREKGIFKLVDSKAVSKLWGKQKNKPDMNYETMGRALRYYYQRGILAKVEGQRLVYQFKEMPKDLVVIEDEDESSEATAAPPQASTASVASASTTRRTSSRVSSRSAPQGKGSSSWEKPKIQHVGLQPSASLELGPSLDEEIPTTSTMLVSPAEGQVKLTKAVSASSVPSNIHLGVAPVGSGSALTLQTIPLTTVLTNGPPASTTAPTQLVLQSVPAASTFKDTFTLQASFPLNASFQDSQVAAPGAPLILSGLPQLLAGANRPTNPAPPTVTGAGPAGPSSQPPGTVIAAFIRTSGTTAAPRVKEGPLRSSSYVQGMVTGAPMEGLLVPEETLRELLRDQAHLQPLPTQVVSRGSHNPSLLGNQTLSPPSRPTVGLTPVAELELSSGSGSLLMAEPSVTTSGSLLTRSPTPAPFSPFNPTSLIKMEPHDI
# How it was run: as §1
# ELK4 = biological target: T3, ELK4 (Homo sapiens, UniProt P28324-2 1-405); details: protein: recombinant; tags: N-terminal GST; dsDNA, one strand shown
# T3 sequence: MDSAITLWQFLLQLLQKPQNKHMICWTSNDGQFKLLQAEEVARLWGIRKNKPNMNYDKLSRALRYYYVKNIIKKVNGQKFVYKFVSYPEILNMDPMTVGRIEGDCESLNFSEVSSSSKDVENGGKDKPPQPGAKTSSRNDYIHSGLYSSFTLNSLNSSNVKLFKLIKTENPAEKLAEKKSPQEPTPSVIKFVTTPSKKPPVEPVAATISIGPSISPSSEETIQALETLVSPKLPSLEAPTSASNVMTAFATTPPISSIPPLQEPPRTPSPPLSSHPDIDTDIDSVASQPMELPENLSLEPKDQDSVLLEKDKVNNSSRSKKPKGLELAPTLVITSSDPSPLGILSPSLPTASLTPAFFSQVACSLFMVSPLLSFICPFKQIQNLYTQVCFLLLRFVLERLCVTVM
# How it was run: as §1
# ETV2 = biological target: T4, ETV2 (Homo sapiens, UniProt O00321 1-342); details: protein: recombinant; tags: N-terminal GST; dsDNA, one strand shown
# T4 sequence: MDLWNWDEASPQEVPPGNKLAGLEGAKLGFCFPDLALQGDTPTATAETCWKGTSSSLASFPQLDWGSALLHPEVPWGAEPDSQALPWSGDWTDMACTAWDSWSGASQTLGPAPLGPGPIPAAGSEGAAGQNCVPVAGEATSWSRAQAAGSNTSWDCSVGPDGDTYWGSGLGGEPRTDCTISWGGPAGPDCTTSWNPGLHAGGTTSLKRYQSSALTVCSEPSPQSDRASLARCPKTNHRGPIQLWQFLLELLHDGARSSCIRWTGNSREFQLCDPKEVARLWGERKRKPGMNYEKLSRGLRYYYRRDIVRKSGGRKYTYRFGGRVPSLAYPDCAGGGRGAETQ
# How it was run: as §1
# ELF3 = biological target: T5, ELF3 (Homo sapiens, UniProt P78545 1-371); details: protein: recombinant; tags: N-terminal GST; dsDNA, one strand shown
# T5 sequence: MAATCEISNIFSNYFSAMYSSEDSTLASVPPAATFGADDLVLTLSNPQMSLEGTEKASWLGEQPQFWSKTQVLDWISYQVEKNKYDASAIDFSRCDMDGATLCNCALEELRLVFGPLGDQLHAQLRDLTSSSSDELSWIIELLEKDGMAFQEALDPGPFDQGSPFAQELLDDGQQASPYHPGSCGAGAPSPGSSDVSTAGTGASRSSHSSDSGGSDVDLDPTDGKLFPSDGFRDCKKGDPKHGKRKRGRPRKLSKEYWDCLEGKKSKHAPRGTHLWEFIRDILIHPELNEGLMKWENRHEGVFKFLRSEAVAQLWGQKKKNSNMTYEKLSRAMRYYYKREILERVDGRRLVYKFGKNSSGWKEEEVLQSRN
# How it was run: as §1
# CRX = CRX (Homo sapiens, UniProt O43186 1-299); details: protein: recombinant; tags: N-terminal GST; dsDNA, one strand shown
# Chain of CRX (O43186 whole entry): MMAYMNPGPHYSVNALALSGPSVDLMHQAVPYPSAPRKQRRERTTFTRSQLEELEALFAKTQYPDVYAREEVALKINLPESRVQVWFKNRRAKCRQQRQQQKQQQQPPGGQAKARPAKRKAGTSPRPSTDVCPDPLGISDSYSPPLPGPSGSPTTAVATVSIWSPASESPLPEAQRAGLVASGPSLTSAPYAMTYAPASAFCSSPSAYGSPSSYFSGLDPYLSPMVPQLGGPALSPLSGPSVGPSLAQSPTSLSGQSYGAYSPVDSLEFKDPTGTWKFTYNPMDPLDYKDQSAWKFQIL
# How it was run: as §1
# ETV1 = ETV1 (Homo sapiens, UniProt P50549 1-477); details: protein: recombinant; tags: N-terminal GST; dsDNA, one strand shown
# Chain of ETV1 (P50549 whole entry): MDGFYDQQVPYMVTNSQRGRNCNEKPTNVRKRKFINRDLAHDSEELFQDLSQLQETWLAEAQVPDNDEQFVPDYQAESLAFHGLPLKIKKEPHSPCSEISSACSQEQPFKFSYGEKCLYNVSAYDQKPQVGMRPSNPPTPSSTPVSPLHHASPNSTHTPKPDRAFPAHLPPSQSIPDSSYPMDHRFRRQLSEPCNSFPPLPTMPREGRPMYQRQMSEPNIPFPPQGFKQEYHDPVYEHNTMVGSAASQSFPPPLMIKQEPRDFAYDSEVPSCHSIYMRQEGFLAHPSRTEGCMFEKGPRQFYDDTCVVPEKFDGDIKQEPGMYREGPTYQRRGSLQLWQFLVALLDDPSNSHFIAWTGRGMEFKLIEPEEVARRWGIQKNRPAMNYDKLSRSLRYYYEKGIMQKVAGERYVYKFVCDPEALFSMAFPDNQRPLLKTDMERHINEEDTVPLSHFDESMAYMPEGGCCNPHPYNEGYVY
# How it was run: as §1
# ERF = biological target: T6, ERF (Homo sapiens, UniProt P50548 1-548); details: protein: recombinant; tags: N-terminal GST; dsDNA, one strand shown
# T6 sequence: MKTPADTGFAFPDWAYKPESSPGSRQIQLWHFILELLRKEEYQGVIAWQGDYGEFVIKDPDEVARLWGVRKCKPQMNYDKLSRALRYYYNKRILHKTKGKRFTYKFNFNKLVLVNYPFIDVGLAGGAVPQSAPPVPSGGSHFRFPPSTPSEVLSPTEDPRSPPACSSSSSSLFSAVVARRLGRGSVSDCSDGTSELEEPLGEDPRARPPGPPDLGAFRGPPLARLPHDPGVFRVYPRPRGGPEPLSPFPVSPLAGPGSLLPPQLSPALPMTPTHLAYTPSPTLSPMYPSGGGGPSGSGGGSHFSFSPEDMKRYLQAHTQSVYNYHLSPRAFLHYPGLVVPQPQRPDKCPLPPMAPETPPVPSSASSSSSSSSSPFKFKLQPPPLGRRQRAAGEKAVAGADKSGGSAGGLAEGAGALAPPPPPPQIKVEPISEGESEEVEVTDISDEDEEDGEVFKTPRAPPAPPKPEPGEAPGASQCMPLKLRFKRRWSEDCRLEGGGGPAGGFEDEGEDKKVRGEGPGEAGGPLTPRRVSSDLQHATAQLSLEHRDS
# How it was run: as §1
# ETV3L = biological target: T7, ETV3L (Homo sapiens, UniProt Q6ZN32 1-361); details: protein: recombinant; tags: N-terminal GST; dsDNA, one strand shown
# T7 sequence: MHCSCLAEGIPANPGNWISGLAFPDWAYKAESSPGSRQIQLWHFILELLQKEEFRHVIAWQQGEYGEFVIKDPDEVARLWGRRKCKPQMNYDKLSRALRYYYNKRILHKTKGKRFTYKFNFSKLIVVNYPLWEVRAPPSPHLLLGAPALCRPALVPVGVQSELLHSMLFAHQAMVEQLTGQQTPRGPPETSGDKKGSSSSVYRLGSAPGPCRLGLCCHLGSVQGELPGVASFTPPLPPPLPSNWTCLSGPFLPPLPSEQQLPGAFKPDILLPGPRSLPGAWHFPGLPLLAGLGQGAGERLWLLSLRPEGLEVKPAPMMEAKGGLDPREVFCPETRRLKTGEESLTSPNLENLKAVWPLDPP
# How it was run: as §1
# ETS2 = biological target: T8, ETS2 (Homo sapiens, UniProt P15036 1-469); details: protein: recombinant; tags: N-terminal GST; dsDNA, one strand shown
# T8 sequence: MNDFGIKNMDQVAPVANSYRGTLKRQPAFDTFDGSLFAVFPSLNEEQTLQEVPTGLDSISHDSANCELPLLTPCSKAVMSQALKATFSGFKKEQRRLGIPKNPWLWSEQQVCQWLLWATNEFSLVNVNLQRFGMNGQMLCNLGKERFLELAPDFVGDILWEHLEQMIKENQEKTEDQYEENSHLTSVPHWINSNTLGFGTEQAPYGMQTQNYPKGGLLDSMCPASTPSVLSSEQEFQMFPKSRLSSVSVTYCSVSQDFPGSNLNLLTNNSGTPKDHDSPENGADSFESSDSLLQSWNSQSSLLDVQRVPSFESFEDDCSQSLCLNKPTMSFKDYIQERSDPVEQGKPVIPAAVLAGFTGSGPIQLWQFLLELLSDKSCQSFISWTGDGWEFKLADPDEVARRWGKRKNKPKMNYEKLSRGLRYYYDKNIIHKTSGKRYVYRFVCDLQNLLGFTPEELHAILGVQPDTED
# How it was run: as §1
# SPDEF = biological target: T9, SPDEF (Homo sapiens, UniProt O95238 1-335); details: protein: recombinant; tags: N-terminal GST; dsDNA, one strand shown
# T9 sequence: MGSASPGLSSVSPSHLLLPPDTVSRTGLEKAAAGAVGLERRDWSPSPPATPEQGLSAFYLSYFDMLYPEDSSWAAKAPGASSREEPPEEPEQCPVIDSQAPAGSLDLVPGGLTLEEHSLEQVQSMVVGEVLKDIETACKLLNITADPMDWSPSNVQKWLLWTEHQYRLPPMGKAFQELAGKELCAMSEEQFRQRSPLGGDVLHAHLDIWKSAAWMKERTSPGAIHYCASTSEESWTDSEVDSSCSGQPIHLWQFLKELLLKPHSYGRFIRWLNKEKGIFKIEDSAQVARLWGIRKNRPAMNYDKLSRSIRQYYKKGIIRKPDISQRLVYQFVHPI
# How it was run: as §1
# ETV7 = biological target: T10, ETV7 (Homo sapiens, UniProt Q9Y603 1-341); details: protein: recombinant; tags: N-terminal GST; dsDNA, one strand shown
# T10 sequence: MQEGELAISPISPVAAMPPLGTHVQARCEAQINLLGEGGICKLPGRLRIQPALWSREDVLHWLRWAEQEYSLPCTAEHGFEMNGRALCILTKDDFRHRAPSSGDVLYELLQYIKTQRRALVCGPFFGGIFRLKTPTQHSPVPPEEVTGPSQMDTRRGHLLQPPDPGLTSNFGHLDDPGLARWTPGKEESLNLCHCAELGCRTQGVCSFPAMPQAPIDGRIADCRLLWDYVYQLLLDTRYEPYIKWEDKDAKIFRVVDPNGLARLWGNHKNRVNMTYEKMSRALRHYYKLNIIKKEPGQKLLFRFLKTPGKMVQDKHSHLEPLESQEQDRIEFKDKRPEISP
# How it was run: as §1
# ELF5 = biological target: T11, ELF5 (Homo sapiens, UniProt Q9UKW6-2 1-255); details: protein: recombinant; tags: N-terminal GST; dsDNA, one strand shown
# T11 sequence: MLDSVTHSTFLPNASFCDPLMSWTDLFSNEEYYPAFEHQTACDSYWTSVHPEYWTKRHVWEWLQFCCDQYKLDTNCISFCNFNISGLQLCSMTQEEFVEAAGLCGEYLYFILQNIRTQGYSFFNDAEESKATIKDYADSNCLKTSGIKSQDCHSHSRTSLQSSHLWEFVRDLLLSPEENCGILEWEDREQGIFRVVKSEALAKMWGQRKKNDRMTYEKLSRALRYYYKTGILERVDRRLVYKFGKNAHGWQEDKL
# How it was run: as §1
# ETV3 = biological target: T12, ETV3 (Homo sapiens, UniProt P41162-2 1-143); details: protein: recombinant; tags: N-terminal GST; dsDNA, one strand shown
# T12 sequence: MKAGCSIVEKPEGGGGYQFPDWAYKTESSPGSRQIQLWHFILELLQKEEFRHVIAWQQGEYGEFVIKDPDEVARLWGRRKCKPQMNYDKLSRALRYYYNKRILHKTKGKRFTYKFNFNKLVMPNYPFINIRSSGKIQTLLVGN
# How it was run: as §1
# ETV6 = ETV6 (Homo sapiens, UniProt P41212 1-452); details: protein: recombinant; tags: N-terminal GST; dsDNA, one strand shown
# Chain of ETV6 (P41212 whole entry): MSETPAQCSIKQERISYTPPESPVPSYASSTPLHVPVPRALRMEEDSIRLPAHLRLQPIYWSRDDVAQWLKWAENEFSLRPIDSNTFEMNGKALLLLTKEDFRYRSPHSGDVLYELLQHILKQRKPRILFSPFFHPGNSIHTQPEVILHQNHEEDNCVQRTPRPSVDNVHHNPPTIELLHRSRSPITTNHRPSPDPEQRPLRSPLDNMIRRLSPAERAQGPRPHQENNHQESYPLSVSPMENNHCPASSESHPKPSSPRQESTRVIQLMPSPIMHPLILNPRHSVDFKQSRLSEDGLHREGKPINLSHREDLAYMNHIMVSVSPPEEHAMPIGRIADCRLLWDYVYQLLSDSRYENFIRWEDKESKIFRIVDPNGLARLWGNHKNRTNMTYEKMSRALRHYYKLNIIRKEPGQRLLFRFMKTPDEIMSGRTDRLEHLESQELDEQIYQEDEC
# How it was run: as §1
sequence,measurement,setting,value
AACCCT,binding signal,FEV,"1.29 fold enrichment (6-mer frequency, TF over GST control)"
same,binding signal,ETV5,"1.31 fold enrichment (6-mer frequency, TF over GST control)"
same,binding signal,HSF1,"1.24 fold enrichment (6-mer frequency, TF over GST control)"
same,binding signal,SPIC,"1.18 fold enrichment (6-mer frequency, TF over GST control)"
same,binding signal,ELF4,"1.34 fold enrichment (6-mer frequency, TF over GST control)"
same,binding signal,ELK4,"1.24 fold enrichment (6-mer frequency, TF over GST control)"
same,binding signal,ETV2,"1.2 fold enrichment (6-mer frequency, TF over GST control)"
same,binding signal,ELF3,"1.33 fold enrichment (6-mer frequency, TF over GST control)"
same,binding signal,CRX,"1.39 fold enrichment (6-mer frequency, TF over GST control)"
same,binding signal,ETV1,"1.38 fold enrichment (6-mer frequency, TF over GST control)"
same,binding signal,ERF,"1.17 fold enrichment (6-mer frequency, TF over GST control)"
same,binding signal,ETV3L,"1.24 fold enrichment (6-mer frequency, TF over GST control)"
same,binding signal,ETS2,"1.26 fold enrichment (6-mer frequency, TF over GST control)"
same,binding signal,SPDEF,"1.17 fold enrichment (6-mer frequency, TF over GST control)"
same,binding signal,ETV7,"1.24 fold enrichment (6-mer frequency, TF over GST control)"
same,binding signal,ELF5,"1.28 fold enrichment (6-mer frequency, TF over GST control)"
same,binding signal,ETV3,"1.27 fold enrichment (6-mer frequency, TF over GST control)"
same,binding signal,ETV6,"1.33 fold enrichment (6-mer frequency, TF over GST control)"
